IL-1B inflam inh: blocks inflammasome-driven IL-1 beta release; THP-1 LPS/ATP IL-1B secretion, AlphaLISA, 16 h; active compounds read low; activity change, % at 57.5 µM; 360,000 compounds, 4.7% hits; AID 743279; in the data active = activity change below about -50%; inconclusive = mostly about -30% to -49%
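THP-1 cells pretreated 1 hr with compounds (up to 57.5 uM final), then stimulated with LPS (250 ng/mL final) plus ATP (1.25 mM final); secreted IL-1B measured by AlphaLISA after 16 hr, decreased signal indicating inhibition.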
TDP1 inh: blocks human tyrosyl-DNA phosphodiesterase 1; Potency, µM (top dose mostly 130 µM), for inactives: at the top dose activity change, negative = inhibition, actives largely listed as inhibitors; recombinant TDP1, AlphaScreen DNA substrate cleavage; 350,000 compounds, 0.28% hits; Q9NUW8; also: potency is read from the fitted curve at half-maximal effect; nearly all actives have a fitted effect of over 40% in size
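Recombinant E. coli-expressed Tdp1 (1 nM) preincubated with compound 15 min at RT, then 5'-biotin/3'-phosphotyrosine-FITC DNA substrate (15 nM) added for 5 min. AlphaScreen beads (10 ug/ml) added, 10 min RT; tyrosine-FITC cleavage read as signal loss.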
TDP1 cell CPT: growth inhibition of DT40 Tdp1-/-;hTDP1 cells with camptothecin (screen for TDP1 inhibitors). Potency, µM (doses to about 46.2 µM), for inactives: top-dose activity change, negative = growth inhibition, most hits filed as inhibitors. AID 686979. chicken DT40 Tdp1-/-;hTDP1 cells + 20 nM CPT, ATP luminescence, 48 h. 420,000 compounds, 12% hits; also: potency is read from the fitted curve at half-maximal effect; nearly all actives have a fitted effect of over 55% in size
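Cell growth measured by CellTiter-Glo luminescence after a minimum 48 h, 37 C compound exposure with 20 nM CPT in Tdp1-knockout DT40 cells stably expressing hTDP1, seeded 400/well; qHTS titration format.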
TDP1 cell noCPT: qHTS for Inhibitors of human tyrosyl-DNA phosphodiesterase 1 (TDP1): qHTS in cells in absence of CPT; 420,000 compounds, 15% hits; AID 686978, 2013; Potency, µM (titrated, usually from 46.2 µM), without a hit: at the highest dose activity change, negative = growth inhibition, actives largely listed as inhibitors; DT40 Tdp1-/- hTDP1 cells, no CPT, ATP luminescence, 48 h; also: potency is read from the fitted curve at half-maximal effect; nearly all actives have a fitted effect of over 55% in size
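Compound effects on proliferation are scored in DT40 Tdp1-/-;hTDP1 cells in the absence of CPT. ATP levels (CellTiter-Glo luminescence) are recorded after a ≥48 hr, 37 °C incubation.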
Six1-Eya2 inh: Six1/Eya2 interaction inhibition. AlphaScreen GST-Six1/His-Eya2 binding, biochemical; active compounds read low. Q15475+O00167. 360,000 compounds, 0.56% hits. activity change, % (no concentration beside the values); in the data active = activity change below about -65%; inconclusive = mostly about -30% to -63%
Target sequence (O00167 whole entry, looked up): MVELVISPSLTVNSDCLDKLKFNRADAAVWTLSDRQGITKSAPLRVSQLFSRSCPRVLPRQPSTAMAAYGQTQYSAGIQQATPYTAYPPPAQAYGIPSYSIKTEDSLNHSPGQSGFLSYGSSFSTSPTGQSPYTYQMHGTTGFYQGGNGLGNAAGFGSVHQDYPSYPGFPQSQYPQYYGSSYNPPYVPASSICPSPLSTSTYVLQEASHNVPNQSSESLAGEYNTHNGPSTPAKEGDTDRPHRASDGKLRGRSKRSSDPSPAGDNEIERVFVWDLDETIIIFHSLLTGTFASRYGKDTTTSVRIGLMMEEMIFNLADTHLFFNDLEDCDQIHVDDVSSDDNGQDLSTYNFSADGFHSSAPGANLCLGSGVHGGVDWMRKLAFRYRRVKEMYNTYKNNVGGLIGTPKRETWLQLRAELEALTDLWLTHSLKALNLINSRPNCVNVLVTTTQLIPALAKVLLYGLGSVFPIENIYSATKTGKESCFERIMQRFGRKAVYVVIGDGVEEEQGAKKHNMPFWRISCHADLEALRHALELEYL
Target sequence (Q15475 whole entry, looked up): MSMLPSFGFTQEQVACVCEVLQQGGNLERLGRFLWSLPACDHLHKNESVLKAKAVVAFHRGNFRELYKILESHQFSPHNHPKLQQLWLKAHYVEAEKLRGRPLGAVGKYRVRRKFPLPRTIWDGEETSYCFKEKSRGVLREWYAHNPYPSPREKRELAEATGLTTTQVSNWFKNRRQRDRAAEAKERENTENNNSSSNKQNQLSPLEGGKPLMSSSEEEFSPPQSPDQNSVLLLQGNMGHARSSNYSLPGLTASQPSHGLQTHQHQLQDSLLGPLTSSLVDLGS
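Homogeneous AlphaScreen proximity assay pairing GST-Six1 with His-tagged Eya2 (added as 5X mix: 250 nM and 500 nM) in 50 mM Tris pH 8.0, 300 mM NaCl, 1 mM TCEP. Glutathione donor and nickel acceptor beads; 1 h, 37 °C, dark.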
CtBP-E1A blk: CtBP/E1A binding inhibition; AlphaScreen GST-E1A/His-CtBP binding, 1536-well; active compounds read low; activity change, % (no concentration beside the values); 340,000 compounds, 0.49% hits; in the data active = activity change below about -65%; inconclusive = mostly about -30% to -63%
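GST-E1A and His-tagged CtBP (125 nM each as 5X stock) were preincubated with pin-transferred compound for 2 h at 37 °C in the dark, then glutathione donor and nickel acceptor beads were added for 1 h before AlphaScreen reading.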
Numbers without * were called inactive; ? = inconclusive; nt = no result given; [ ] = dose if it differs, or a comment. Most compounds without a hit are left out; they make up all but 18% or so of the library. Unless noted, calls follow the shape of the dose curve; as a rule, active = well fitted curve in the direction sought with a large enough effect; inconclusive = small, poorly fitted or top-dose-only effect, or another doubt; inactive = no such curve, though single readings can be large; an effect the other way counts as inactive or inconclusive. % is scaled to controls: 0 for no effect and ±100 for the full control effect.

SMILES	IL-1B inflam inh	TDP1 inh	TDP1 cell CPT	TDP1 cell noCPT	Six1-Eya2 inh	CtBP-E1A blk
CC(C)(C)NC(=O)c1cc(-c2ccccc2)n[nH]1	-9.4	5.7%	-6.6%	-2.2%	-12.4	-12.9
COc1ccc(CCN2C(=O)C3C4CC(C5C(C(N)=O)=NOC45)C3C2=O)cc1OC (stereo unspecified)	0.0	12.6µM*	-5.2%	-15.7%	-4.5	-1.4
Cc1ccc(NC(=O)c2ccc(CNS(=O)(=O)c3ccc4c(c3)C(C)(C)C(=O)N4C)cc2)cc1C	nt	0.0%	14.6µM*	11.6µM*	nt	nt
O=C(NC1CCCCC1)C(c1ccc2ncccc2c1)N(Cc1ccc2c(c1)OCO2)C(=O)c1ccc2c(c1)OCCO2 (stereo unspecified)	-1.7	5.5%	?	25.9µM*	-3.3	6.2
O=C(OCc1cn([C@H]2CN(C(=O)C3CCCCC3)[C@@H](c3ccccc3)C[C@@H]2O)nn1)c1ccccc1	32.5	nt	?	20.6µM*	-0.5	-18.4
O=C(Nc1ccccn1)c1ccc2c(c1)OCCO2	-22.9	4.9%	?	?	13.1	-2.1
O=C(/C=C/c1ccncc1)c1ccc(NC(=O)c2ccccc2F)cc1	-103.6*	0.0%	4.11µM*	2.91µM*	12.3	-0.1
CC(C)Cc1nnc(NC(=O)CCNC(=O)c2ccco2)s1	3.7	0.6%	20.9%	-0.6%	-0.9	-1.9
C/C(=N\Nc1cccc([N+](=O)[O-])c1)c1cc(F)ccc1O	-10.1	0.0%	?	13µM*	-4.4	nt
CCOc1ccc(-c2ncnn2-c2sc3c(c2C#N)CCCCC3)cc1	nt	3.1%[12.3 µM]	-28.3%	?	nt	nt
Cc1cc2nnc(SCC(=O)Nc3cc(S(=O)(=O)N4CCOCC4)ccc3Cl)n2c2ccccc12	?	5.5%	?	16.4µM*	?	?
CC(C)(C)c1ccc(C(=O)CSc2nc3ccccc3c(=O)[nH]2)cc1	27.2	-6.1%	2.82µM*	2.82µM*	0.0	1.2
O=C(CN1CCN(C(=O)CCC(=O)N2CCC(c3ccccc3)=N2)CC1)Nc1cccc(F)c1	?	nt	16.4µM*	16.4µM*	-3.1	-1.5
CCOc1ccc(N2C(=O)CC(n3nc(C)cc3C)C2=O)cc1 (stereo unspecified)	-2.3	5.0%	1.8%	-4.2%	-1.8	0.1
CCc1cc(CNC(=O)c2ccc3nc(Cc4ccc(OC)c(OC)c4)oc3c2)on1	5.1	1.9%	23.1µM*	?	-0.4	-24.6
Oc1cccc(-c2csc(C(O)(c3ccccc3)C(F)(F)F)n2)c1 (stereo unspecified)	29.0	nt	?	?	3.7	4.3
O=C(COC(=O)/C=C/c1cccs1)Nc1ccc(Cl)cc1F	-1.7	-1.0%	-21.7%	-24.3%	6.3	13.3
COc1ccc(N2CCN(CCCNC(=O)C3COc4ccc(OC)cc4C3)CC2)cc1 (stereo unspecified)	nt	4.1%	14.6µM*	20.6µM*	nt	nt
CCOc1ccc(S(=O)(=O)Nc2cccc(C(=O)N3CCN(c4ccc(OC)cc4)CC3)c2)cc1	-8.5	8.0%	-12.3%	-24.8%	-8.3	-0.7
CCOP(=O)(OCC)C(Nc1ccccc1)c1cc(OC)ccc1OC (stereo unspecified)	0.0	0.0%	?	?	4.2	1.5
CCOC(=O)N1CCN(c2ncnc3c2[nH]c2ccc(F)cc23)CC1	-3.2	4.9%	6.51µM*	2.06µM*	-4.5	-8.9
O=C(NCc1ccco1)c1[nH]c(C(F)(F)F)nc1-c1ccccc1	2.2	nt	-11.0%	-27.8%	-27.8	-4.4
CCc1cccc(C)c1NC(=O)CN1CCCN(Cc2ccccc2Cl)S1(=O)=O	nt	2.8%	?	23.1µM*	nt	nt
N#Cc1cccc(NC(=O)C2CCN(S(=O)(=O)c3ccc4c(c3)CCCN4C(=O)C3CCC3)CC2)c1	nt	5.5%	?	?	nt	nt
Nc1ccc(CN2CCCCCC2)cc1	4.9	-0.1%[56.1 µM]	-12.6%	-6.9%	-1.3	-4.9
SMILES	IL-1B inflam inh	TDP1 inh	TDP1 cell CPT	TDP1 cell noCPT	Six1-Eya2 inh	CtBP-E1A blk
CC(C)c1ccc(NC(=O)C2CCCN2S(=O)(=O)c2ccc3nc(-c4ccccc4)[nH]c3c2)cc1 (stereo unspecified)	nt	-5.1%	10.3µM*	7.31µM*	nt	nt
CC(=O)c1c(O)c(C)c(O)c2c1OC1=CC(=O)/C(=C(/C)N)C(=O)C12C (stereo unspecified)	0.9	nt	14.6µM*	8.2µM*	18.6	-1.1
COC(CNS(=O)(=O)c1cccc2nonc12)OC	12.3	3.4%	38.6%	-11.3%	-1.2	6.5
O=C(NCCCn1ccnc1)c1ccccc1NS(=O)(=O)c1ccc(F)c(F)c1	-1.6	-5.1%	15.8µM*	?	4.1	6.2
COC(=O)C12OCC34C(CC5C(C)=C(O)C(=O)CC5(C)C3C(O)C1O)OC(=O)C(OC(=O)C=C(C)C)C24 (stereo unspecified)	nt	nt	0.0651µM*	0.146µM*	0.6	-2.0
CCOC(=O)c1cnc2c(C(F)(F)F)cccc2c1Nc1cccc(C(=O)OC)c1	nt	nt	?	14.6µM*	nt	nt
COc1ccccc1NC(=O)Cn1nnc(-c2ccccc2NC(=O)c2ccco2)n1	12.2	2.6%	-13.6%	?	8.3	-1.1
COc1ccc(/C=C/c2nc(C#N)c(N3CCCCC3)o2)cc1OC	nt	11.6%	23.1µM*	16.4µM*	nt	nt
Cc1nn(C)c2c1c(-c1ccccc1)cc(=O)n2Cc1ccccc1F	nt	-1.9%	?	-25.4%	nt	nt
NC(=O)c1cc(C(=O)Cc2ccc(Cl)cc2)c[nH]1	-3.9	nt	0.1%	-20.6%	0.8	-14.0
CSCCC(NS(=O)(=O)c1ccc(C)cc1)C(=O)NC1CCCCCC1 (stereo unspecified)	0.4	0.9%	?	20.6µM*	-3.5	5.7
COc1ccc(C(=O)NCCCNC(=O)c2ccccn2)cc1Br	20.3	3.9%[56.1 µM]	-14.8%	1.2%	-9.8	2.3
CC(=O)c1cccc(NC(=O)c2ccc(OCc3c(C)noc3C)cc2)c1	17.9	-3.3%	-12.4%	-18.9%	-2.9	nt
COc1ccc([C@H]2CC(=O)C=C(c3ccccc3-c3ccccc3)C2)cc1	25.8	1.0%	23.1µM*	23.1µM*	-15.0	-9.5
COC(=O)c1ccccc1NC(=O)c1cn(-c2ccc(C)c(C)c2)c(=O)c2ccccc12	0.0	-1.9%	?	23.1µM*	5.9	-1.1
